In the library only some 4.3% were active in any assay of this set; here they are far more common.
sPLA2-III inh = human group III sPLA2 inhibitors, primary screen, biochemical, QFRET, BODIPY PC-A2 liposome substrate; QFRET BODIPY PC-A2 liposome hydrolysis, fluorescence; inhibition, % at 12.2 µM; hit rate 0.56% among 370,000; AID 743126, 2013;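 active = inhibition above mean plus 3 SD of compounds lying within the high and low control bounds, cut at about 19% in these data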;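 note: 0% = median of test compound wells and 100% = no enzyme DMSO wells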
Target sequence (Q9NZ20 whole entry, looked up): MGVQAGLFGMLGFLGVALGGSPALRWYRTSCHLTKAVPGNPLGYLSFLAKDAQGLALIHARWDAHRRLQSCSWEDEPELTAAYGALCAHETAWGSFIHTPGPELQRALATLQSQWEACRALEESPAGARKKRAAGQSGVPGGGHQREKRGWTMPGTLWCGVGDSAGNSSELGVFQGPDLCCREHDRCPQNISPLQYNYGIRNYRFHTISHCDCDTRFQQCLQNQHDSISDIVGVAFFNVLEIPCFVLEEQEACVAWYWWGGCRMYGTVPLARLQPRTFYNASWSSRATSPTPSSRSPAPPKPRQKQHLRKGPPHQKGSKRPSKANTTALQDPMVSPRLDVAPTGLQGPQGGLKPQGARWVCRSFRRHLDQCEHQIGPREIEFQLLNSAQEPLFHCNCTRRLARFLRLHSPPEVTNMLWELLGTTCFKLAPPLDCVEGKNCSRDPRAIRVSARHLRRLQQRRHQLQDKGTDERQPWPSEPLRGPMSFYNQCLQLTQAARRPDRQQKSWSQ
ADAM17 inh = ADAM17 inhibitors, primary screen, biochemical, QFRET. recombinant ADAM17, EDANS/DABCYL FRET peptide cleavage. inhibition, % at 6.95 µM. hit rate 0.83% among 370,000. AID 720648, 2013;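 active = inhibition above the mean of compounds lying between control limits plus 3 SD, set per campaign, cut at about 8.5% in these data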;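 note: 0% = DMSO-only wells as the low control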
FAS TE block = FAS thioesterase domain inhibitors, primary screen, biochemical, fluorescence intensity, uHTS | Fatty acid synthase (Homo sapiens), P49327 | recombinant FAS-TE, OMFH fluorogenic substrate, fluorescence endpoint | inhibition, % at 15 µM | hit rate 0.67% among 360,000 | AID 602261, 2012;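 active = compounds whose normalised, plate-corrected inhibition of enzyme fluorescence in the single-dose primary screen is 50% or more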;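 note: 0% = DMSO with enzyme and 100% = substrate without enzyme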
NR3A LBD binder = binders of NR3A ligand-binding domain, primary screen, biophysical, differential scanning fluorimetry, uHTS; Glutamate receptor ionotropic, NMDA 3A (GRIN3A) ligand-binding domain; NR3A LBD differential scanning fluorimetry, Tm shift; 0% = protein alone, 100% = glycine-bound protein; Tm shift relative to glycine control, % at 25 µM; hit rate 2.5% among 340,000; AID 1259313, 2017;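 active = melting temperature shift of at least 10% of the positive control shift, at one fixed dose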
ADAM10 inh = human ADAM10 inhibitors, primary screen, biochemical, QFRET, HTS. Disintegrin and metalloproteinase domain-containing protein 10 (Homo sapiens), O14672. inhibition, % at 7 µM. AID 720582, 2013. recombinant ADAM10, EDANS/DABCYL FRET peptide cleavage, 3 h. hit rate 0.62% among 370,000;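 active = inhibition above a per-campaign cutoff equal to the mean of compounds falling between control-based bounds plus 3 SD, cut at about 20% in these data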;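 note: 0% = DMSO wells while the 100% control is not disclosed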
Active calls of the source: *; i = inactive; / = no result shown.

SMILES	sPLA2-III inh	ADAM17 inh	FAS TE block	NR3A LBD binder	ADAM10 inh
COc1ccc(Cl)cc1C(=O)O/N=C(\N)c1ccc(Cl)cc1	4	-3	15	20*	-6
CCCN1C(=O)/C(=C/c2nc3ccccc3c(=O)[nH]2)c2ccccc21	2	1	-11	25*	5
OC(c1ccc(Cl)c(F)c1)c1ncc(-c2ccc(Oc3ccccc3)cc2)[nH]1 (configuration not stated)	-1	4	21	/	11
Cc1ccc(OCC(O)CNS(=O)(=O)c2ccccc2C(=O)O)cc1 (configuration not stated)	-15	-4	-5	13*	-2
O=C(C1CCC1)N1CCc2cc(S(=O)(=O)N3CCCC3)ccc21	-1	0	/	/	-2
COc1ccc(C(=O)/C=C/C(=O)N(Cc2ccccc2)C(C(=O)NC2CCCCC2)c2ccncc2)c(O)c1 (configuration not stated)	-32	2	17	17*	-1
C[C@@H]1ON(C)[C@H]2C[C@H]3c4[nH]c5c(-c6ccccc6F)cccc5c4CCN3C(=O)[C@@H]12	-16	-61	/	/	-215
COc1ccc(N2CCC(CNC(=O)Nc3cccc(OC)c3)C2)cc1 (configuration not stated)	4	1	-4	-5	-1
CCCCCCc1cc2cc(-c3nnc(-c4ccccc4OC)o3)c(=O)oc2cc1O	-9	-64	-32	24*	-144
COCCCOc1cc(NCc2ccccc2)c2ncn(C(C)C)c2c1	10	5	-1	1	4
COc1ccc(S[C@]2(C(=O)N3CCOCC3)CC(=O)N(c3ccc(OC)cc3)[C@@H]2c2ccc(OC)cc2)cc1	-11	8	/	/	8
C=CC[n+]1c(-c2ccc(Cl)cc2Cl)csc1Nc1ccc(NC(C)=O)cc1	-7	8	16	-10	27*
CCN(CC)S(=O)(=O)c1ccc(N/N=C/c2cc(OC)ccc2O)nc1	-16	2	3	24*	-5
Cc1ccccc1NC(=O)OC1CCC12CCC(c1ccccc1)CC2 (configuration not stated)	-5	0	/	/	2
COc1cccc(NC(=O)Nc2nc(-c3ccc(OC)c(OC)c3)cs2)c1	-17	6	8	23*	12
Cc1cc(NC(=O)COC(=O)[C@@H](NS(=O)(=O)c2ccccc2)C(C)C)no1	2	-1	-2	-1	-9
C(=N\Nc1nc2ccccc2[nH]1)/c1c[nH]c2ccccc12	-17	0	-15	15*	0
COC(=O)[C@]12C[C@H](CC(=O)NCCCN3CCCC3=O)C(=O)N(Cc3cccc4ccccc34)C1=C[C@H](C(C)C)O[C@@H]2C1CC1	-1	-5	/	/	-4
CC(C)Cc1csc(NC(=O)c2ccccc2Cl)c1C(=O)O	-4	2	-1	12*	3
O=C(NCc1ccc(F)c(F)c1)C1C2C=CC3(CN(Cc4ccccc4)C(=O)C13)O2 (configuration not stated)	3	0	/	/	-5
N#C/C(=N\Nc1cccc([N+](=O)[O-])c1)C(=O)c1ccc(Br)cc1	-32	1	20	29*	14
COc1ccccc1-c1oc2ccccc2c1-c1ccc2cc[nH]c2c1	-1	-37	32	21*	-148
O=C(c1ccc(F)cc1Cl)N1CCC(Oc2cccnc2)CC1	-3	0	/	/	1
CC(C)n1c(N)c(C#N)c2ccc([N+](=O)[O-])cc2c1=O	2	-1	7	-6	5
Cc1ccc(NC(=O)OC2CCC23CCCCC3)cc1 (configuration not stated)	8	1	/	/	-5
SMILES	sPLA2-III inh	ADAM17 inh	FAS TE block	NR3A LBD binder	ADAM10 inh
COc1ccc(/C=C/C(=O)OCc2csc(-c3ccccc3)n2)cc1OC	-21	-6	26	18*	-17
N#Cc1c(NC(=O)CN2C(=O)c3ccccc3C2=O)oc(-c2ccccc2)c1-c1ccccc1	-2	-3	18	17*	2
O=C(NC1CCCC1)c1ccc(COc2ccccc2)o1	10	-12	/	/	-14
COc1cc(-c2nc(-c3ccc(NC(=O)c4ccc(Br)o4)cc3)no2)cc(OC)c1OC	1	-4	24	21*	-7
CCC(CO)Nc1cccc2c1S(=O)(=O)N(Cc1cn(Cc3cccc(C(F)(F)F)c3)nn1)Cc1ccccc1O2 (configuration not stated)	-13	-6	/	/	-31
O=C(COC(=O)CCc1nc2ccccc2c(=O)[nH]1)NC(=O)NC1CCCC1	12	1	4	12*	-12
CCOC(=O)N[C@@H](Cc1cccnc1)C(=O)N1CCC[C@H]1C(=O)NC1CCCC1	10	-8	/	/	-12
Cn1c(NCC(O)c2ccccc2)nc2c1c(=O)n(Cc1ccc(Cl)c(Cl)c1)c(=O)n2C (configuration not stated)	-2	0	29	12*	3
Cc1ccc(NC(=O)Nc2cccc(Cl)c2)c(C(=O)O)c1	-18	-61	-2	12*	-208
CN(Cc1ccccc1F)C(=O)C1CCC(CNS(=O)(=O)c2cccc3cccnc23)CC1 (configuration not stated)	-11	-1	/	/	-14
Cc1ccc(C2=NOC(=O)/C2=C\c2ccc(C)o2)cc1	-12	-7	-7	13*	-6
CCC(=O)Nc1ccc(C(=O)N/N=C/c2ccc([N+](=O)[O-])cc2)cc1	3	-1	-4	16*	8
COc1ccc(Cn2cc(COC(=O)N3CCCC3)nn2)cc1	0	-1	/	/	1
CC(C)CNc1cccc2c1S(=O)(=O)N(Cc1cn(Cc3cccc(C(F)(F)F)c3)nn1)Cc1ccccc1O2	1	-2	/	/	-15
Cc1ccc(C(=O)Nc2ccc(S(=O)(=O)N3CCN(C)CC3)cc2)cc1	-6	-2	1	-2	-3
CN(CCc1ccccc1)C(=O)c1ccc(NC(=O)Cc2ccc(NC(=O)C3CCCN(C(=O)C4CCC4)C3)cc2)cc1 (configuration not stated)	-25	-1	-5	-1	-3
COc1ccc(NC(=O)CSc2nc3ccc(Nc4nc(N5CCOCC5)nc(N5CCOCC5)n4)cc3s2)cc1	2	1	-2	2	-2
CC(C)(C)OC(=O)N1CCC2(CC1)Oc1ccc(F)cc1C(=O)C21CC(c2cccnc2)=NO1 (configuration not stated)	-3	-8	4	0	-23
COc1cc(NC(=O)c2cnn3c(C)cc(C)nc23)cc(OC)c1OC	0	-2	/	/	-2

High-throughput results deposited in PubChem by several laboratories.
